Experimental data published in PubChem BioAssay AID1159580 (chemical genetic matrix, 2015).
Among all 5,500 compounds or so, about 2,000 (36%) were called active. About 18% were inconclusive and are not listed. No stated cut-off is given here; in the data, active means normalized growth mostly below about 0.91 (no sharp cut-off); inconclusive means no clear call, values can overlap the other calls; inactive means mostly above about 0.92. The list shows a part of the results.

Test: chemical genetic growth profiling, strain panel (AID 1159580);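 further: tested at 20 µM; growth read once vehicle control cultures reached saturation at 30 °C; 1 = growth at the plate median or of vehicle wells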
Details: growth OD
[1] = S. cerevisiae deletion strains, locus YJR075W, strain HOC1, stronger effect = lower value
[2] = S. cerevisiae deletion strains, locus YMR307W, strain GAS1, stronger effect = lower value
[3] = S. cerevisiae deletion strains, locus YPL055C, strain LGE1, stronger effect = lower value

Measured: normalized growth

OC(CNCCc1cccs1)COc1ccccc1 (stereo unspecified)
inactive: S. cerevisiae deletion strains, locus YAL013W, strain DEP1, stronger effect = lower value 0.995 | S. cerevisiae deletion strains, locus YBR229C, strain ROT2, stronger effect = lower value 0.987 | S. cerevisiae deletion strains, locus YCL061C, strain MRC1, stronger effect = lower value 0.994 | S. cerevisiae deletion strains, locus YDL101C, strain DUN1, stronger effect = lower value 0.999 | S. cerevisiae deletion strains, locus YDL134C, strain PPH21, stronger effect = lower value 0.986 | S. cerevisiae deletion strains, locus YDR150W, strain NUM1, stronger effect = lower value 0.976 | S. cerevisiae deletion strains, locus YEL061C, strain CIN8, stronger effect = lower value 0.998 | S. cerevisiae deletion strains, locus YGR078C, strain PAC10, stronger effect = lower value 0.989 | S. cerevisiae deletion strains, locus YHR030C, strain SLT2, stronger effect = lower value 0.934 | S. cerevisiae deletion strains, locus YHR087W, strain rtc3, stronger effect = lower value 0.998 | S. cerevisiae deletion strains, locus YJR043C, strain POL32, stronger effect = lower value 0.994 | [1] 1.01 | S. cerevisiae deletion strains, locus YKL190W, strain CNB1, stronger effect = lower value 0.982 | S. cerevisiae deletion strains, locus YLR039C, strain RIC1, stronger effect = lower value 0.944 | S. cerevisiae deletion strains, locus YLR058C, strain SHM2 (second series), stronger effect = lower value 0.991 | S. cerevisiae deletion strains, locus YLR085C, strain ARP6, stronger effect = lower value 1.08 | S. cerevisiae deletion strains, locus YLR262C, strain YPT6, stronger effect = lower value 0.831 | S. cerevisiae deletion strains, locus YML094W, strain GIM5, stronger effect = lower value 1.06 | S. cerevisiae deletion strains, locus YMR219W, strain ESC1, stronger effect = lower value 1 | S. cerevisiae deletion strains, locus YMR263W, strain SAP30, stronger effect = lower value 0.99 | [2] 1.13 | S. cerevisiae deletion strains, locus YNL153C, strain GIM3, stronger effect = lower value 0.995 | S. cerevisiae deletion strains, locus YNL298W, strain CLA4 (second series), stronger effect = lower value 0.964 | S. cerevisiae deletion strains, locus YNL322C, strain KRE1, stronger effect = lower value 1 | S. cerevisiae deletion strains, locus YNR030W, strain Alg12, stronger effect = lower value 1 | S. cerevisiae deletion strains, locus YOL006C, strain TOP1, stronger effect = lower value 0.939 | [3] 1.03 | S. cerevisiae deletion strains, locus YPL241C, strain CIN2, stronger effect = lower value 1.02 | S. cerevisiae deletion strains, locus YPR135W, strain CTF4, stronger effect = lower value 0.949 | S. cerevisiae strains, strain wild type, stronger effect = lower value 0.967

N=c1c[n+](N2CCOCC2)[n-]o1
inactive: S. cerevisiae deletion strains, locus YAL040C, strain CLN3, stronger effect = lower value 1 | S. cerevisiae deletion strains, locus YCL061C, strain MRC1 (second series), stronger effect = lower value 1.02 | S. cerevisiae deletion strains, locus YDR363W, strain ESC2, stronger effect = lower value 1.01 | S. cerevisiae deletion strains, locus YER002W, strain NOP16, stronger effect = lower value 1 | [1] 1.01 | [2] 1.01 | S. cerevisiae deletion strains, locus YNL175C, strain NOP13, stronger effect = lower value 1.01 | S. cerevisiae deletion strains, locus YNL197C, strain WHI3, stronger effect = lower value 0.999 | S. cerevisiae deletion strains, locus YNL224C, strain SQS1, stronger effect = lower value 1.02 | S. cerevisiae deletion strains, locus YOR083W, strain WHI5 (second series), stronger effect = lower value 1.01 | [3] 1.02
